# PLK1 PBD block = qHTS for Inhibitors of PLK1-PDB (polo-like kinase 1 - polo-box domain): Primary Screen; Potency, µM, for inactives: max response, negative = inhibition, actives largely listed as inhibitors; Serine/threonine-protein kinase PLK1 (Homo sapiens), P53350; hit rate 2.8% among 360,000; Plk1 PBD binding of FITC phosphopeptide, fluorescence polarization; note: series mostly up to about 57 µM; nearly all actives have a fitted effect of over 65% in size
# Tau fibril ThT = qHTS for Inhibitors of Tau Fibril Formation, Thioflavin T Binding; recombinant tau K18 P301L, heparin-induced fibrillization, ThT fluorescence; Potency, µM (series often up to 57.4 µM), inactives show at the highest dose activity, negative = inhibition, usual class: inhibitors; hit rate 2.1% among 270,000; AID 1460, 2008; note: nearly all actives have a fitted effect of over 55% in size
# Target sequence (P10636 561-689 P618L limits assumed): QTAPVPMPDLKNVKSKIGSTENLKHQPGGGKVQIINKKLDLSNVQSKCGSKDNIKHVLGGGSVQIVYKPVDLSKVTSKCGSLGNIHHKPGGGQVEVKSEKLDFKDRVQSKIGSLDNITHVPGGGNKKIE
#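 Aggregation was driven by heparin (20 uM final) acting on recombinant tau […] bearing P301L in 100 mM sodium acetate pH 7; fibrils were detected with Thioflavin T.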
# VDR inhibitor = Inhibitors of the vitamin D receptor (VDR): qHTS | Potency, µM, inactives show max response, negative = inhibition, most hits filed as inhibitors | VDR-SRC2-3 peptide fluorescence polarization, 2 h | hit rate 0.93% among 400,000 | AID 504847, 2011
#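 Compounds are added to VDR with labelled SRC2-3 coactivator peptide and held 2 h at room temperature. Inhibition of the VDR–peptide interaction is then read as a change in fluorescence polarization.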
# Sfp PPTase inh = qHTS Assay for Inhibitors of Bacillus subtilis Sfp phosphopantetheinyl transferase (PPTase); 4'-phosphopantetheinyl transferase ffp (Bacillus subtilis), Q9F4F7; Biochemical Sfp PPTase activity, qHTS; Potency, µM, inactives show largest response in the series, negative = inhibition, hits mostly inhibitors; hit rate 3.5% among 310,000; AID 1490, 2009;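 note: the enzyme is Sfp with the accession as filed and its product quenches rhodamine fluorescence; 0% = enzyme reaction without inhibitor and -100% = no enzyme wells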
#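 With Hepes-Na pH 7.6 buffer containing 10 mM MgCl2, Sfp (15 nM) modified BHQ-2-YbbR (12.5 uM) using rhodamine-CoA (5 uM). Two reads 30 minutes apart at 525/598 nm yielded each well's rate.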
# Tau fluor cs = Counterscreen qHTS for Inhibitors of Tau Fibril Formation, Fluorescence Polarization | tau K18 P301L (four-repeat tau fragment) Alexa594 fluorescence, heparin fibrillization | hit rate 0.93% among 280,000 | AID 1463, 2008 | Potency, µM (series often up to 57.7 µM), inactives show top-dose activity change, negative = decrease; note: nearly all actives have a fitted effect of over 55% in size
#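 Human K18 P301L tau (15 uM unlabeled plus 0.24 uM Alexa 594-labeled, final) in 100 mM sodium acetate pH 7 was mixed with compound and 20 uM heparin and incubated 6 hr at 37 C.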
# Tau FP inhib = qHTS for Inhibitors of Tau Fibril Formation, Fluorescence Polarization. K18 P301L tau heparin fibrillization, Alexa594 FP, 6 h. Potency, µM (highest dose often 57.7 µM), for inactives: at the top dose activity, negative = inhibition, usual class: inhibitors. hit rate 0.39% among 280,000. AID 1468, 2008; note: nearly all actives have a fitted effect of over 55% in size
#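 Recombinant K18 P301L […], labeled with Alexa 594 at 0.24 uM over 15 uM unlabeled; heparin inducer 20 uM final; 37 C, 6 hr; FP endpoint.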
# The depositor's hits bear a star; u = inconclusive; x = no result given; [ ] = dose if it differs, or a comment. Most compounds without a hit are left out; they make up all but 6% or so of the library. Calls come from the whole dose curve; as a rule, active = well fitted curve in the direction sought with a large enough effect; inconclusive = small, poorly fitted or top-dose-only effect, or another doubt; inactive = no such curve, though single readings can be large; an effect the other way counts as inactive or inconclusive. Unless noted, % is set by controls: 0 for no effect and ±100 for the full control effect; potency is the fitted concentration of half-maximal effect.
SMILES,PLK1 PBD block,Tau fibril ThT,VDR inhibitor,Sfp PPTase inh,Tau fluor cs,Tau FP inhib
O=C(CSc1nnc(NC(=O)C2CC2)s1)Nc1ccc(F)cc1F,3%,x,-13%,3%,x,x
Cc1cc(S(=O)(=O)NCc2ccccc2)ccc1OCC(=O)N1CCCC1,1%,x,0%,6%,x,x
CCCCc1ccc(/C=C2/C(=O)ON=C2c2ccccc2)s1,-11%,u,u,-11%,-4%,-3%
COc1ccc(/C=C(/C(=O)c2ccc(Cl)cc2Cl)n2cncn2)cc1,-22%,-10%,56µM*,4%,-1%,2%
CCOC(=O)c1sc(C)c2c1NC(c1ccc(N(C)C)cc1)NC2=O (stereo not given),-11%,-13%,-3%,3%,-11%,-2%
CCC1CC=CC2C1C(=O)N(Cc1ccccc1)C2c1ccoc1 (stereo not given),x,x,79µM*,-15%,x,x
CCCNCCC(c1ccco1)c1ccccc1OC (stereo not given),0%,2%,7%,-17%,-4%,-5%
Cc1sc2c(c1C)c(=O)n(-c1ccccc1)c(=O)n2CC(=O)c1ccc(Cl)cc1,x,u,1%,x,u,-12%
CCCc1nc(SCC(=O)c2ccc(OC)cc2)c2ccccc2n1,-9%,u,-2%,79µM*,-15%,-15%
Cc1cc(C)n(-c2nnc(N3CCN(c4ccc(F)cc4)CC3)nn2)n1,-10%,13µM*,u,15%,-24%,5%
Cc1c(NC(=O)Cc2ccc(F)cc2)cccc1-c1nc2cccnc2s1,x,8%,18%,x,20µM*[quencher],u
CCN(CC)c1ccc2cc(S(=O)(=O)c3ccc(Cl)cc3)c(=O)oc2c1,19µM*,u,9%,-6%,u,-2%
COc1cc(O)c2c(c1)oc(=O)c1c3cc(O)c(O)cc3oc21,x,x,u,10µM*,x,x
CCOc1ccc(N(C)C(=O)CS(=O)(=O)c2cccc3nsnc23)cc1,x,u,4%,x,-20%,-6%
COc1cccc(Nc2nc(NCCO)c3ccccc3n2)c1,5%,0%,2%,20µM*,-13%,4%
COc1ccc(-c2[nH]nc3c2C(c2ccoc2)C(C#N)=C(N)O3)cc1 (stereo not given),u,u,-1%,22%,-20%,0%
Cc1cc(C)c(OCCCCn2cnc3ccccc3c2=O)c(C)c1,0%,-15%,-2%,-11%,-14%,-8%
CC(=O)c1ccc(N/N=C(/C(N)=O)C2=NC(C)(C)Cc3ccccc32)cc1,-5%,u,0%,-9%,-26%,5%
COc1cccc(C(=O)NNC(=O)Cc2csc(N)n2)c1,-2%,-3%,3%,56µM*,0%,-2%
CC1(C(=O)O)CCCN(C(=O)c2cccnc2Oc2ccccc2)C1 (stereo not given),3%,x,x,x,x,x
COc1ccc2nc3cc(Cl)ccc3c(Nc3cc(C(C)C)c(O)cc3C)c2c1,7%,5µM*,-13%,50µM*,7.1µM*[quencher],u
CCCn1c(/C=N/Nc2nc3ccccc3[nH]2)nc2ccccc21,5%,u,-17%,u,u,u
COc1ccc(Br)cc1C(=O)Nc1ccccc1N1CCN(C(=O)c2ccccc2)CC1,24µM*,-15%,6%,16%,-10%,-5%
CCCNC(=O)c1ccc(N2CCC3(CC2)CC(c2ccccc2)=NO3)c(NC(=O)c2ccc(Br)cc2)c1,-8%,x,16%,20%,x,x
O=C(Nc1cc(-c2ccccc2)sc1C(=O)O)c1cccc(F)c1,30µM*,u,-2%,0%,-5%,3%
COc1cccc(-c2cc(=O)c3ccccc3o2)c1N,x,16µM*,4%,-25%,u,0%
CCn1c(=O)c(C(=O)CN(C)Cc2ccc(F)cc2)c(N)n(Cc2ccccc2)c1=O,-3%,2%,-13%,15%,-3%,0%
Cc1cccc(C)c1NC(=O)Cc1cccs1,-9%,x,-9%,13%,x,x
